GPR151 ag: human GPR151 activation; 650,000 tested, 1% active; activation, % at 11.2 µM; Q8TDV0; PathHunter beta-arrestin GPR151 cells, luminescence; in the data active means activation above about 4.9%;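 further: 0% = median of compound wells and 100% = cells with positive control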
Target sequence (Q8TDV0 whole entry, looked up): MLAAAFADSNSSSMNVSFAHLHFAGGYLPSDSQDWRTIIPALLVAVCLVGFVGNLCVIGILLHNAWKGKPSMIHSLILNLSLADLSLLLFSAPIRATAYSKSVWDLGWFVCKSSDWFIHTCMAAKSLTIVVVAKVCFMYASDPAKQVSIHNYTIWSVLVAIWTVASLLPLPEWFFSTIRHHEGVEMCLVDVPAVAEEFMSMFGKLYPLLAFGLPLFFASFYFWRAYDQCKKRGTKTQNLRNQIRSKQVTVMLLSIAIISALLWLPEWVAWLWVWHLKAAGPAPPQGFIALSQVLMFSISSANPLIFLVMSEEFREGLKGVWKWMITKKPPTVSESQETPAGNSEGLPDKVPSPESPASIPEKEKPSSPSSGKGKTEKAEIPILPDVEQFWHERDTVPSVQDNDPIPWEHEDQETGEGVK
TEAD-YAP inh: TEAD-YAP interaction inhibition; HEK-TIYL cells, TEAD-Gal4/YAP UAS-luciferase luminescence; 640,000 tested, 1.4% active; inhibition, % at 9.12 µM; in the data active means inhibition above about 32%;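 further: 0% = median of test compound wells and 100% = reference inhibitor wells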
FBW7 activator: human FBW7 E3 ligase activation, primary screen; Q969H0; AlphaScreen FBW7–phospho-cyclin E peptide binding, activator screen; normalized activity (activation), % at 26.1 µM; 650,000 tested, 0.13% active; AID 1259310; in the data active means normalized activity above about 1.9%;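 further: purified mutant Fbw7 with reduced substrate affinity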
MITF inh: human MITF inhibition, primary screen; O75030; AlphaScreen MITF homodimerization, bead proximity signal; inhibition, % at 2.6 µM; 650,000 tested, 0.91% active; AID 1259374; in the data active means inhibition above about 50%;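 further: 0% = vehicle wells with protein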
GPR151 conf act: human GPR151 activation, confirmation screen. GPR151 PathHunter beta-arrestin cells, luminescence, 90 min; % of EA-reagent control over plate median. AID 1508609. 6,700 tested, under 10 active. shares compounds with GPR151 ag. activation, % at 11.2 µM;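 active means mean percent activation across replicates above the confirmation screen cutoff of 4.91%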
GPR119 counter: activates human GPR119 in a GPR151 counter-screen. AID 1508611. shares compounds with GPR151 ag. GPR119 PathHunter beta-arrestin cells, luminescence, 90 min; 0 = compound-well median, 100 = enzyme-acceptor control. activation, % at 11.2 µM. 6,700 tested, 0.3% active;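 active means mean percent activation in the counterscreen above 29.09%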;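 further: counterscreen on off-target GPR119 to flag nonselective hits from the GPR151 activator screen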
Numbers without * were called inactive; x = no result shown. In the library only some 3.5% were active in any assay of this set; here they are far more common.

SMILES	GPR151 ag	TEAD-YAP inh	FBW7 activator	MITF inh	GPR151 conf act	GPR119 counter
CCCOc1ccc(C2C(C(=O)OC)=CN(C(C)C)C=C2C(=O)OC)cc1	-0.4	5.0	0.1	-3.2	x	x
COc1ccc(C2/C(=C(/O)c3ccccc3)C(=O)C(=O)N2CCCn2ccnc2)c(OC)c1 (stereo not given)	5.9*	2.2	-0.1	-21.3	1.7	-3.9
CCn1nc(C)c(NC(=S)NCc2ccc(Cl)cc2)c1C	0.6	0.5	0.0	0.8	x	x
O=c1[nH]c(=S)c2c(n1-c1ccccc1)CCC2	5.9*	6.2	0.3	5.1	0.6	9.5
CCOC(=O)CC(=O)N1CCc2nc(-c3cccnc3)nc(N3CCCCCC3)c2C1	7.1*	-9.5	0.4	9.5	-1.3	-10.9
O=C(N/N=C/c1ccc2cccnc2c1)c1ccc(F)cc1	0.7	-51.1	0.0	-6.6	x	x
COc1cc(C(=O)N2CCCC(C(F)(F)F)C2)cc(OC)c1OC (stereo not given)	-0.2	1.5	0.0	46.7	x	x
COc1cc(NC(=O)c2sc3nc4ccc(C)cc4cc3c2N)cc(OC)c1	-1.5	0.5	0.0	24.3	x	x
CCCCOc1ccccc1C(=O)NNC(=S)NC(C)=O	-0.9	15.6	-0.9	37.7	x	x
CCOc1cc(C(=O)NCc2ccccc2)ccc1OC	14.1*	0.8	-0.1	-6.2	0.0	-7.9
CCn1c(=O)c2c(c3ccccc31)OC(C)C(=O)N2 (stereo not given)	-1.4	-0.1	-0.1	0.0	x	x
Cc1nc(C)n(-c2ccc(Nc3ncc(F)c(-c4cc(C#N)cc(N5CCOCC5)c4)n3)cc2)n1	-0.6	4.2	-0.1	-3.3	x	x
COC(=O)c1ccccc1NC(=O)C(C)N(c1ccc(Cl)cc1)S(C)(=O)=O (stereo not given)	6.8*	3.2	-0.1	-0.8	-0.3	8.4
COc1ccc(CNc2cc(C)nc(-c3ccccc3)n2)cc1	-1.1	-5.1	0.0	4.0	x	x
Cc1ccc(-c2cc3nc4c(c(=O)n3[nH]2)CCC4)cc1	1.7	-44.0	0.2	1.0	x	x
O=C1CCCN1CCCNc1cc(N2CCC(N3CCOCC3)CC2)ncn1	8.5*	7.4	0.1	-0.1	-1.3	-14.3
CSc1nc2n(n1)C(c1ccc(Br)cc1)C1=C(CC(C)(C)CC1=O)N2 (stereo not given)	0.8	0.0	0.4	17.4	x	x
COCCCC1CCN(Cc2nc(-c3ccccn3)no2)CC1	6.7*	-9.0	0.1	-2.6	0.2	-0.3
O=C1N(Cc2ccc(C(F)(F)F)cc2)CCN1c1ccc2c(c1)OCO2	1.0	2.0	0.1	-4.2	x	x
CCOc1ccc(-n2c(-c3ccccc3)csc2=NC(C)=O)cc1	-1.1	-4.8	0.1	-1.0	x	x
Clc1ccc(CNC2CCN(Cc3ccccc3)CC2)cc1	0.9	6.7	-0.1	-11.5	x	x
Fc1ccc(CN2CCC(N3CCN(Cc4ccccc4)CC3)CC2)cc1	0.2	11.1	0.3	43.1	x	x
O=C1N(CC2CC2)CCN1c1ccc2c(c1)OCO2	-9.6	15.1	0.2	7.3	x	x
Cc1ccc(/C=N\N2CCN(c3ccccn3)CC2)o1	-1.8	-24.4	-0.4	11.2	x	x
O=C(Cc1ccccc1)Nc1ccccc1C(=O)NCc1ccccc1	-1.7	-11.6	0.0	-18.2	x	x
SMILES	GPR151 ag	TEAD-YAP inh	FBW7 activator	MITF inh	GPR151 conf act	GPR119 counter
COC(=O)c1ccc[n+](CC(=O)c2ccc(Br)cc2)c1	6.2*	-1.5	0.5	-0.3	0.1	1.3
O=C(NCCc1ccccc1)C(F)(F)C(F)F	19.0*	0.4	-0.2	6.2	-0.4	1.5
CCOC(=O)c1cnc2c(OC)cccc2c1NCCc1ccccc1	-0.4	-0.2	0.1	-4.5	x	x
CC(C)(C)c1ccc(OCC(=O)NN)cc1	-1.1	3.9	0.2	-3.4	x	x
CC1=C/C(=N\S(=O)(=O)c2ccccc2)C(C)=CC1=O	-0.7	4.2	0.0	-13.2	x	x
O=C(C[n+]1cccc2ccccc21)c1ccc(-c2ccccc2)cc1	-1.2	5.6	0.3	23.4	x	x
C/C(=N\NC(=O)c1cc(-c2ccco2)[nH]n1)c1ccc(O)cc1	7.4*	6.0	-0.1	8.5	0.3	11.3
Cc1nnc(NC(=O)C2CCN(c3nc4ccccc4s3)CC2)s1	0.0	6.2	0.0	11.0	x	x
CC(O)c1nc2ccccc2[nH]1 (stereo not given)	-0.6	3.9	-0.2	-5.6	x	x
O=C(NC(NC(=O)c1ccccc1F)c1ccc2c(c1)OCO2)c1ccccc1F	10.6*	0.9	-0.2	-2.8	0.6	0.1
CN1CC(=O)N2CCN(C(=O)c3cc(Cl)cc(Cl)c3)C[C@@H]2C1=O	0.8	12.6	-0.1	29.8	x	x
COc1ccc(NC(=O)COc2cccc(C)c2C)cc1	7.5*	-18.8	0.2	3.0	-0.3	14.2
CN1C(=O)C(=Cc2ccccc2OCC(=O)Nc2ccccc2)C(=O)N(C)C1=S	-2.5	-13.0	0.8	6.2	x	x
CCC(=O)N(CCCN(C)C)c1nc(-c2ccc(Cl)cc2)cs1	6.0*	-3.4	-0.1	-9.2	1.2	10.4
Cc1ccsc1C(=O)Nc1ccc(-c2nnc3n2CCCCC3)cc1	-6.3	-23.0	0.8	24.5	x	x
CC1CCCC(C)N1CC(O)COc1ccc(N)cc1 (stereo not given)	4.9*	6.9	0.1	-2.3	0.1	-4.7
Cc1ccc(C(=O)O)cc1N1C(=O)c2ccc(Oc3ccc([N+](=O)[O-])cc3)cc2C1=O	6.8*	0.3	0.3	-10.6	0.3	1.6
O=C(CCCn1c(=O)c2cccn2c2cccnc21)NC1CCN(Cc2ccccc2)CC1	5.8*	-13.2	0.1	-7.8	-1.0	-3.8
C/C(=N\NC(N)=O)c1c(O)c2ccccc2oc1=O	7.4*	6.1	-0.2	-3.0	0.4	4.7
CCCOc1ccc(N2C(=O)C3C(C2=O)C2(C)CC3(C)CC2=O)cc1 (stereo not given)	7.8*	-4.3	-0.1	11.1	-0.4	-10.9
COc1ccc(C(=O)N2CCN(S(=O)(=O)c3cc4c5c(c3)CCC(=O)N5CCC4)CC2)cc1	5.7*	6.5	-0.1	2.4	-0.1	-0.1
CCN(Cc1c(C(=O)OC)nnn1-c1nonc1N)c1ccccc1	5.1*	-6.2	0.1	11.9	-1.2	-20.2

Screening data from PubChem BioAssay.
